The record followed here is PubChem BioAssay (NCI).

The panel holds about 83,000 compounds, 20% with a hit somewhere; the sample as a whole holds those more often.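 Interpretation: 100, growth as untreated; towards 0, rising growth inhibition; 0, no net growth; 0 to -100, cell death. Compounds scoring below 10 were considered active.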 The source made the active and inactive calls.

The assay relates to MOLT-4 leukemia. The assay can be described thus: NCI-60 one-dose screen, 48 h (100 = growth as untreated, 0 = no growth, -100 = all killed). The note with it: 10 µM unless noted.
Turning to `CC1(C)CC[C@]23CC[C@]4(C)[C@H](CC[C@@H]5[C@@]6(C)CCCN(CO)C(C)(C)[C@@H]6CC[C@]54C)[C@H]2[C@H]1OC3`, the growth was 35.4% (inactive).
For `O=C1[C@H]2Cc3c([nH]c4ccccc34)[C@@H](c3ccc(Br)cc3)N2C(=O)CN1C1CCN(CC2CCCCC2)CC1` the value was -43.5% (active); for `COc1ccc([C@H]2c3[nH]c4ccccc4c3C[C@H]3C(=O)N(C4CCN(Cc5c(Cl)cccc5Cl)CC4)CC(=O)N23)c(OC)c1`, 86.2% (inactive).
For `NS(=O)(=O)c1ccc(Nc2nc(Nc3ccccc3)nc3nnc(SCC(=O)NC4CCCCC4)n23)cc1` the value was 101% (inactive); for `O=C(NNc1nc2cc(F)ccc2n2c(CN3CCC(O)C3)ccc12)c1cnccn1` (stereo not drawn), 3.23% (active); for `CCN(CC)c1cn(-c2ccc(S(N)(=O)=O)cc2)nn1`, 97.7% (inactive).
For `O=[N+]([O-])c1cc(/C=N/Nc2nc(N/N=C/c3ccc(Cl)c([N+](=O)[O-])c3)nc(N3CCCCC3)n2)ccc1Cl` the value was 42.3% (inactive).
As to `COc1ccc(COc2ccc(/C=C3\C(=O)Nc4ccccc43)cc2OC)cc1`, the growth is 102% (inactive).
For `CCNC(=O)Oc1ccc(/C(=C(/C)c2ccccc2)c2ccc(OCCN3CCCCCC3)cc2)cc1` the value was 2.51% (active).
For the compound `COc1cc(/C=N/NC(=O)c2cn(C3CC3)c3c(OC)c(N4CC5CCCNC5C4)c(F)cc3c2=O)ccc1O` (stereo not drawn), the growth is 2.34% (active).
`CC(C)c1ccc(NCc2cn(-c3ccc(C(=O)O)cc3)nc2-c2cc(C(F)(F)F)cc(C(F)(F)F)c2)cc1`: the growth is 71.6% (inactive).
With `C[C@@H]1C[C@H]2C(=O)O[C@@H](C)C(NC(=O)[C@H](Cc3cc(F)cc(F)c3)NC(=O)Nc3ccc(Cl)cc3F)C(=O)N3CCC[C@H]3C(=O)N3CCCC[C@H]3C(=O)N[C@@H](CO)C(=O)N2C1` (stereo partly drawn) the figure was 36.5% (inactive); with `CC(=O)O[C@@H]1C(=O)N(c2cnccn2)[C@H]1c1ccccc1[N+](=O)[O-]`, 16.4% (inactive); with `C=C1CC[C@@H]2[C@]3(C)COC(c4ccccc4)O[C@@H]3CC[C@@]2(C)[C@@H]1C/C=C1/C(=O)OC[C@H]1O` (stereo partly drawn), 84% (inactive).
For `Nc1nc(-c2cccc([N+](=O)[O-])c2)c(N=Nc2cccc([N+](=O)[O-])c2)s1`, the growth is 112% (inactive).
Take `Nc1cc(F)ccc1NC(=O)c1ccc(NC(=O)C/C=C/c2cccnc2)cc1`: the growth was 40.7% (inactive).
For `CCc1nn2c(C)cc(C)nc2c1Cc1ccc(/C=C/CN2CCN(CCOCCOCCN3CCN(C/C=C/c4ccc(Cc5c(CC)nn6c(C)cc(C)nc56)cc4)CC3)CC2)cc1` the value was -17.6% (active); for `COc1ccc(NC(=O)CSc2nnc(-c3ccc4nc(-c5ccccc5)[nH]c4c3)o2)cc1`, 83.5% (inactive); for `COc1ccc(N2C(=O)c3cc(Cl)ccc3NC2SCc2ccccc2)cc1` (stereo not drawn), 84.5% (inactive).
As for `O=C(CSc1nc2ccccc2c(=O)n1-c1ccccc1)Nc1ccc(-c2nc3ccc([N+](=O)[O-])cc3[nH]2)cc1`, the growth is 20.4% (inactive).
For `O=C(NCCn1ccnc1)c1ccc(-c2nc3ccc4[nH]ncc4c3c3c2CCCC3)cc1` the value was 29.1% (inactive).
With `NC(N)=Nc1ccc(Oc2cccc(Nc3ccc(Cl)cc3)c2)cn1` the figure was -12.8% (active).
For `O=C(CN1CCN(c2cc(=O)[nH]c3ccc(F)cc23)CC1)Nc1ccc(Cl)cc1` the value was 92.4% (inactive).
